High-throughput results deposited in PubChem BioAssay by Sanford-Burnham Center for Chemical Genomics.
CYP2C9 activ – CYP2C9 (human) activation | recombinant CYP2C9, luciferin-H conversion, luminescence; stronger effect = higher value; factor 1 = untreated enzyme, 0 = blocked | hit rate 1.4% among 96,000 | activation factor at 5 µM | P11712;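 active means activation factor of 2 or more for CYP2C9 at a 5 µM dose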;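 further: 0 = sulfaphenazole-blocked wells and 1 = vehicle-only wells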
CYP2C19 act – activators of human cytochrome P450 2C19 | P33261 | 96,000 tested, under 10 active | activation factor at 5 µM | recombinant CYP2C19, luciferin-H EGE luminescence; stronger effect = higher value; 0 = fully inhibited enzyme, 1 = untreated enzyme;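 active means activation factor of at least 2 at 5 µM in the primary screen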;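 further: 0 = wells with 2.5 mM tranylcypromine and 1 = vehicle-only wells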
Target sequence (P33261 whole entry, looked up): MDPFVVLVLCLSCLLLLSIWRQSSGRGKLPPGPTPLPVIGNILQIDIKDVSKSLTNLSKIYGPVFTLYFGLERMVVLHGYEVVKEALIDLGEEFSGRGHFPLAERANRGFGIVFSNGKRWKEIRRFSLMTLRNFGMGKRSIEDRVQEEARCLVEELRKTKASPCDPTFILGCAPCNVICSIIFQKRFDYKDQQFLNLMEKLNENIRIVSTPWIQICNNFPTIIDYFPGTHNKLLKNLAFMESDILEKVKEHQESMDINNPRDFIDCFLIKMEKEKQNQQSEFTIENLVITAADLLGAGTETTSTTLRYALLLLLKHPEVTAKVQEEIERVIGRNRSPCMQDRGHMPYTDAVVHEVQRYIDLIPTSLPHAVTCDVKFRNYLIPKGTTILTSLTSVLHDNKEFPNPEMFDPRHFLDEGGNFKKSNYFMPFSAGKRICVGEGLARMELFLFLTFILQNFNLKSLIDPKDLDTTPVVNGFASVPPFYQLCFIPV
CYP2C19 inh – blocks human cytochrome P450 2C19; P33261; CYP2C19 Supersomes, luciferin-H EGE luminescence, 30 min; inhibition, % at 5 µM; hit rate 21% among 96,000; AID 778;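 active means CYP2C19 inhibition above a set limit at 5 µM in the primary screen, cut at about 50% in these data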;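 further: plate controls were negative control wells for no effect and 2.5 mM tranylcypromine positive control for full effect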
CYP2C9 inh – blocks human cytochrome P450 2C9 | CYP2C9 Supersomes, luciferin-H conversion, luminescence | inhibition, % at 5 µM | hit rate 20% among 96,000 | AID 777;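 active means blocking of liver enzyme CYP2C9 beyond about 50% at 5 µM, limit read from the data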
Starred values were filed as active, the others as inactive. Compounds with a hit are over-represented: about 31% of the library has one in this group of screens.

SMILES	CYP2C9 activ	CYP2C19 act	CYP2C19 inh	CYP2C9 inh
CC1CCc2c(sc(NC(=O)C(=O)NCc3ccco3)c2C#N)C1 (stereo not given)	0.3	0.9	13.0	68.1*
N#Cc1cc(C#N)c(N2CCN(c3ccccn3)CC2)nc1N	0.6	0.3	65.1*	43.8
COc1ccc(C2Nc3ccccc3C(=O)N2c2ccc(C)cc2)cc1Cn1nc(C)c([N+](=O)[O-])c1C (stereo not given)	0.1	0.5	53.3*	91.7*
Cc1cc(C)c(S(=O)(=O)N(C)CC(N)=O)c(C)c1	1.4	1.1	-9.5	-38.0
CCOC(=O)c1c(N)sc2c1CCC(C)C2 (stereo not given)	0.9	0.9	8.8	6.3
O=C(Cn1c(=O)n(-c2ccccc2)c(=O)n1CC(=O)N1CCCCC1)N1CCCCC1	1	1	1.9	4.4
Cc1c(OCc2ccccc2)c(=O)ccn1Cc1ccc(Cl)cc1	0.4	0.7	30.9	57.3*
COc1ccc(CCNC(=O)C23CN(Cc4ccccc4)CC2C(c2ccc([N+](=O)[O-])cc2)=NO3)cc1 (stereo not given)	0.4	0.2	80.6*	59.4*
COc1ccc(C(=O)CSc2nnc(COc3ccc(C#N)cc3)n2-c2ccccc2)cc1	1.1	1.1	-13.7	-11.4
O=C(NNS(=O)(=O)c1ccc(Cl)cc1)c1cnn(-c2ccccc2)c1-n1cccc1	0.4	0.8	22.6	63.7*
CCn1c(O)c(C(C#N)=C2N=c3ccccc3=N2)c2ccccc21	1.3	0.7	31.0	-31.1
COc1ccccc1NS(=O)(=O)c1cccc2cccnc12	0.7	0.3	70.0*	30.9
COc1cccc(OC)c1C(=O)n1nc(C)cc1C	1.2	1	2.0	-23.4
CCOCCOC(=O)c1ccc(-n2cncn2)nc1	0.8	0.4	61.3*	18.2
CC1Cc2ccccc2N1C(=O)CSc1nc(-c2ccco2)cc(C(F)(F)F)n1 (stereo not given)	0.9	1	1.7	7.9
Cc1cccc(N2CCN(c3cccc(C)c3)C2c2cccnc2)c1	0.8	0.5	46.7	20.6
COCCn1c(C)cc(C(=O)COC(=O)c2n[nH]c3ccccc23)c1C	1.7	0.7	34.4	-66.0
CC(C)OC(=O)C1C(=O)CC(C)(O)C(C(=O)OC(C)C)C1c1cccc(O)c1 (stereo not given)	0.8	0.5	49.7	22.4
COc1ccc(C(=O)c2nc3c(n2O)CCCCC3)cc1	0.9	1.1	-14.2	14.3
CCOC(=O)CC1=CC(C)(CC(=O)OCC)C(C#N)(C#N)C(N)=C1C#N (stereo not given)	0.2	0.8	20.8	79.4*
COC(=O)c1cc(O)c(OCc2ccccc2)c(O)c1	0.1	0.1	95.0*	91.4*
COc1ccc2nc(SCC(=O)NC(C)(C)C)[nH]c2c1	0.3	0.2	84.6*	66.0*
CCC(c1nnnn1Cc1ccc(F)cc1)N(CCCO)Cc1cc2cc3c(cc2[nH]c1=O)OCO3 (stereo not given)	0.9	0.4	55.0*	12.4
CCOCC(=O)N1CCc2ccccc21	1.1	1	4.5	-6.5
COc1cc2c(cc1OC)C1=C(C#N)CC/C(=N\S(=O)(=O)c3ccccc3)N1CC2	0.1	0.3	68.8*	86.8*
SMILES	CYP2C9 activ	CYP2C19 act	CYP2C19 inh	CYP2C9 inh
CC1CCN(C(=O)c2cccc(S(=O)(=O)N3CCCCC3)c2)CC1	0.8	0.8	22.6	15.5
CC(=O)NC(Cc1c[nH]c2ccccc12)C(=O)OCC(=O)Nc1ccc2c(c1)OCO2 (stereo not given)	0.3	0.6	39.2	73.9*
CCC(C)n1c(SCC(=O)NCc2ccco2)nnc1-c1cccc(S(=O)(=O)N2CCOCC2)c1 (stereo not given)	0.8	1.1	-5.9	19.5
Cc1cccc(N2CCN(C(=O)Cn3cccc3)CC2)c1C	0.9	0.2	79.2*	6.2
Cc1cc([N+](=O)[O-])ccc1NCc1ccc2ccccc2c1	0.2	0.6	35.9	77.3*
Cc1nn(Cc2ccccc2Cl)c(C)c1NC(=O)c1noc2c1CCCCC2	0.5	1	-2.5	53.8*
O=C(CNc1ccc(Oc2ccccc2)cc1)N1CCOCC1	1.2	1.1	-9.3	-17.7
C=CCn1c(C)cc(C(=O)CSc2nc3ccccc3c(=O)[nH]2)c1C	0.7	0.8	23.5	27.7
CC(C)(C)c1nc(CN2CCOCC2)ccc1O	1.1	0.4	59.9*	-6.3
FC(F)(F)c1cc(-c2cccs2)n[nH]1	0.9	0.6	37.6	9.1
CCCCNC(=O)Nc1cc(C(F)(F)F)c[nH]c1=O	0.9	0.7	25.1	7.8
COc1cc2c(cc1NC(=O)CN1CCN(S(=O)(=O)c3ccccc3F)CC1)oc1ccccc12	0.7	0.8	17.5	29.3
O=C(COc1ccccc1)Nc1ccc(OC(F)(F)C(F)F)c(NC(=O)COc2ccccc2)c1	0.5	0.8	16.9	53.8*
Cc1c(C(=O)Nc2ccccc2N2CCOCC2)sc2nc3n(c(=O)c12)CCC3	1	1	2.2	-3.4
O=S(=O)(c1ccc(N2CCCC2)nc1)N1CCOCC1	1.1	1.2	-18.9	-7.4
COCCCNC(=O)Cn1nnc(-c2ccccc2NC(=O)c2ccccc2F)n1	0.1	0.4	56.9*	87.5*
FC(F)(F)c1cnc(Sc2nnc(-c3cccs3)n2CC2CCCO2)c(Cl)c1 (stereo not given)	1.1	0.1	88.9*	-6.7
C=CCOc1ccc(C2N3CC4(CC)CN2CC(CC)(C3)C4=O)cc1 (stereo not given)	1.1	1	-4.7	-11.9
CCCCCCN1CC(O)=C(c2ccccc2)C1=N	1.3	1.1	-11.0	-34.0
COc1ccc2c(c1)CCc1c(C(=O)N3CCCc4ccccc43)noc1-2	0.3	0.1	90.1*	75.0*
COc1ccc2nc(NC(=O)CSc3ccccc3)sc2c1	0.4	0.7	31.3	63.0*
CNC(=O)c1ccccc1S(=O)(=O)c1ccccc1C#N	0.9	0.9	13.0	10.5
Cc1ccc2[nH]c(=O)c(C(c3nnnn3CCc3ccccc3)N3CCOCC3)cc2c1 (stereo not given)	1	1	-2.4	-1.1
CCCOc1ccc(C(=O)c2nc3c(n2O)CCCC3)cc1	0.8	0.9	5.5	24.1
CCOC(=O)C1=C(C)N(C2CCCCC2)C(=O)C1	0.6	0.1	94.0*	41.4
SMILES	CYP2C9 activ	CYP2C19 act	CYP2C19 inh	CYP2C9 inh
CN(C)S(=O)(=O)N1CCN(c2ccccc2Cl)CC1	0.2	0.1	91.6*	81.3*
CC1CCCCN1S(=O)(=O)c1ccc2c(c1)CCN2C(=O)C1CCC1 (stereo not given)	0.6	0.7	26.0	40.6
CCOc1ccc2oc(-c3ccccc3)c(C(=O)N3CCN(C)CC3)c2c1	0.6	0.8	18.5	37.8
CC(C)N(Cc1nc(-c2ccc(Cl)cc2)no1)C(=O)CN(C)S(=O)(=O)c1ccc(Cl)cc1	0.1	0.4	62.2*	88.8*
Cc1c(NC(=O)CCCCCN2C(=O)C3C4C=CC(C4)C3C2=O)c(=O)n(-c2ccccc2)n1C (stereo not given)	0.9	1.2	-15.2	9.5
COc1ccc(CCNC(=O)CN(C2CCCCC2)S(C)(=O)=O)cc1	0.8	0.6	38.2	15.0
CN(C)C(=O)C(=O)c1cccn1-c1ccccc1C#N	1	1	-1.7	-1.0
COc1ccc2cc(C#N)c(SCC(=O)NNC(=O)Cc3ccccc3)nc2c1	0.8	0.9	13.2	23.5
